In all, about 110,000 compounds were measured (“z-score”: median about -0.1, highest 2% from about 2 on). The list comes from a sample in which the highest values are over-represented; it also holds similar structures and randomly drawn compounds. Activity calls are given as the source filed them.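 How the source made its calls: active means z-score in the third read window above 3 or below -3; inactive means the rest.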
These compounds were tested against Metabotropic glutamate receptor 8 (Rattus norvegicus) (UniProt P70579) (assay: rat mGluR8 modulators via GIRK flux, primary screen, cell-based, thallium flux, HTS (AID 488969)). Settings: HEK293 rat mGluR8, GIRK (G protein-gated inwardly rectifying potassium channel) thallium flux, FluoZin2; at 10 µM; stronger effect = higher value; submaximal glutamate (EC20) added with thallium.
Sequence of Metabotropic glutamate receptor 8 (Rattus norvegicus) (P70579 whole entry, looked up): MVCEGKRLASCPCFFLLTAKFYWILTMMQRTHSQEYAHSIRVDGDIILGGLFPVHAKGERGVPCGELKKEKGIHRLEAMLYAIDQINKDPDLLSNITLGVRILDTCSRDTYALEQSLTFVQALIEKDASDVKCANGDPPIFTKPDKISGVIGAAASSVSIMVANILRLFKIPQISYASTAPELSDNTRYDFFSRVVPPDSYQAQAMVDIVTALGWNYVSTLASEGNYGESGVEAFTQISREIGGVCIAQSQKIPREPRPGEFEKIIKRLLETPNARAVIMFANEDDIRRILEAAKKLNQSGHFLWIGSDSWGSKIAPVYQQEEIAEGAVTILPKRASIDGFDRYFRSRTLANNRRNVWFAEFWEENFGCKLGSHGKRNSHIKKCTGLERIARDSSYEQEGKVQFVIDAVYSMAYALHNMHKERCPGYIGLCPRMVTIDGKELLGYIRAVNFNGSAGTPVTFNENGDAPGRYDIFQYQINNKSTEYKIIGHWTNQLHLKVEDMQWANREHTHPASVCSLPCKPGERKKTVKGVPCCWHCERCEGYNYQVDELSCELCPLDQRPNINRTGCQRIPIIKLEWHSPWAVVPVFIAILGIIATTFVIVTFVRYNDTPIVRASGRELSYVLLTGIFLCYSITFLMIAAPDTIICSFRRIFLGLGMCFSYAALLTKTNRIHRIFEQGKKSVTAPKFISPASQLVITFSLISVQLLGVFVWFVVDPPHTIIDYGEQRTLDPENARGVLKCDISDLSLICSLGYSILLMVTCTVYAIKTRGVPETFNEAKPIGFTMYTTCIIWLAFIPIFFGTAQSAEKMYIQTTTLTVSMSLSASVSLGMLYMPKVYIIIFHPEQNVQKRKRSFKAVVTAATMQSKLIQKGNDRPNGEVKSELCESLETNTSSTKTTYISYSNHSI

Row | Structure (SMILES) | z-score
1 | COc1ccc(S(=O)(=O)N2CCC(CN3C(=O)c4cccc5cccc(c45)C3=O)CC2)cc1 | -0.138
2 | COc1ccc(OC)c(-c2oc3ccccc3c(=O)c2O)c1 | 0.149
3 | COc1ccc(-n2nnc3c(SCC(=O)Nc4ccc5c(c4)OCCO5)ncnc32)cc1 | 0.658
4 | COc1ccc(CN(Cc2nc3ccccc3c(=O)[nH]2)C(=O)NC2CCCCC2)cc1 | -0.301
5 | O=C(CSCc1ccc(Br)cc1)N=Nc1c(O)[nH]c2ccccc12 | 2.84
6 | O=C(Nc1ccc(Cl)cc1)N1CCCN(Cc2ccc(F)cc2)C1 | 2.53
7 | COC(=O)c1sc(NC(=O)/C=C/c2ccc(C)o2)nc1C | -0.15
8 | Cc1sc2ncnc(SC(C)C(=O)N3c4ccccc4Sc4ccccc43)c2c1C (configuration not stated) | 2.19
9 | Cc1cccc(C)c1OCC(=O)NCc1nnc(SCC(=O)NC2CCCCC2C)n1C (configuration not stated) | -0.0497
10 | COC(=O)c1ccc(C(=O)OC)c(NC(=O)CSc2ccccn2)c1 | -0.644
11 | CCOC(=O)c1c(NC(=S)Nc2ccccc2)sc2c1CCN(CCc1ccccc1)C2 | 0.012
12 | O=C(CSc1ncn(-c2ccccc2)n1)NCc1ccccc1 | -0.242
13 | Cc1cc2cc(CN(CC3CCCO3)C(=S)Nc3ccccc3)c(=O)[nH]c2cc1C (configuration not stated) | -0.235
14 | O=c1[nH]c2ccccc2n1C1CCCCC1 | -1.04
15 | CCn1cc(Br)c(C(=O)Nc2cccc(Cl)c2)n1 | -0.412
16 | c1ccc(C2(c3ccccc3)OCC(Cn3cncn3)O2)cc1 (configuration not stated) | 0.218

Row | Structure (SMILES) | z-score
17 | CC1(C)CC(=O)C=C(NCc2ccco2)C1 | -0.0748
18 | CCOC(=O)c1c(C)[nH]c(C(=O)COC(=O)c2ccccc2NC(=O)c2ccco2)c1C | -0.00749
19 | O=C(NCCC1=CCCCC1)C(=O)NCc1ccccc1 | -0.143
20 | O=C(Nc1ccc2oc(-c3cccnc3)nc2c1)c1ccco1 | -0.851
21 | CSc1nc2ccccc2cc1/C=C(\C#N)c1cccc(C)c1 | 3.99 (active)
22 | COc1ccc(C2C(C(N)=O)=C(C)Nc3nc(-c4ccccc4OC)nn32)cc1OC (configuration not stated) | 0.317
23 | CCOc1ccc(-c2nc(-c3ccc(OC)c(OC)c3)no2)cc1OCC | 4.75 (active)
24 | CC(NC(=O)c1ccc(F)cc1)c1nc2ccccc2n1Cc1ccccc1F (configuration not stated) | -0.254
25 | COc1cc2c(cc1NC(=O)COc1ccccc1OC)oc1ccccc12 | 5.54 (active)
26 | CCN(CC)S(=O)(=O)c1ccc(-c2nnc(SCC(=O)Nc3ccc(OC)c(OC)c3)o2)cc1 | 0.581
27 | COc1ccc(/C=N\NC(=O)/C(=C\Nc2nccc(C)n2)NC(=O)c2ccccc2)cc1 | -0.263
28 | CN(C)c1cccc(C(=O)OCC(=O)NCC2CCCO2)c1 (configuration not stated) | -0.266
29 | O=C(C1CCN(S(=O)(=O)N2CCOCC2)CC1)N1CCc2ccccc21 | -1.37
30 | COC(=O)CCc1c(C)c(C#N)c2nc3ccccc3n2c1N1CCCC1 | -0.478
31 | O=C(Nc1ccc(Cl)cn1)c1cccc(F)c1 | 0.192
32 | CC(=O)c1cc2c(cc1NC(=O)c1cc3nc(C(C)C)cc(C(F)(F)F)n3n1)OCO2 | -0.248
